Structures are written as SMILES. The source made the active and inactive calls. Rule for the calls: active = hit-call score of the fitted dose curve at least 0.9, where 1 is the maximum; inactive = score below 0.9.

This test is described as follows: CCTE_Shafer_MEA_dev_firing_rate_mean: CCTE's Neural Network Formation Assay for Mean Firing Rate, Shafer Lab (AID 2284031).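 For AC50: curve fitted for loss of firing so AC50 reflects decreased mean firing rate.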 The protocol:
CCTE_Shafer_MEA_dev assay is conducted using Axion Biosystems 48 well microelectrode array (MEA) plates and Maestro recording system. Each well of the MEA plate contains a grid of 16 microelectrodes embedded in the culture surface. Electrically active cells, such as neurons, can be cultured over the electrodes, and electrical activity in these cells can be recorded extracellularly. The spontaneous firing of neurons is captured from each electrode on a microsecond timescale providing both temporally and spatially precise data. […] The CCTE_Shafer_MEA_dev assay uses primary cultures of rat cortical neurons. Recordings are made on days post-plating 5, 7, 9 and 12. As these cultures mature over time, neural networks develop functional activity and form cohesive networks in which electrical activity can be highly coordinated. CCTE_Shafer_MEA_dev_firing_rate_mean is 1 of 19 assay components of the CCTE_Shafer_MEA_dev assay. It measures the frequency of spikes (action potential firings) as the total number of spikes divided by the length of the recording in a microelectrode array (MEA) using Axion Biosystems Maestro 768 channel amplifier with the AxIS adaptive spike detector. The firing rate is averaged across the active electrodes to report a well-mean value. To collapse across multiple recordings made on days post-plating 5, 7, 9 and 12, the trapezoidal area-under-the-curve of the component is calculated.Data from the assay component CCTE_Shafer_MEA_dev_firing_rate_mean was analyzed into 1 assay endpoint. This assay endpoint, CCTE_Shafer_MEA_dev_firing_rate_mean, was analyzed in the negative analysis fitting direction relative to DMSO as the negative control and baseline of activity. Using a type of functional reporter, gain or loss-of-signal activity can be used to understand electrical activity.
On the day prior to culture, each well was coated thoroughly with 150 uL of 0.05% polyethyleneimine (PEI, Sigma Cat P3143) in 50 mM HEPES (Sigma Cat H7523) at a pH of 8. The plate was incubated at 37C for one hour. PEI was rinsed out with 500 uL of sterile water three times. Plates were stored at 4C until the day of culture. This culture was plated at a seeding density of 1.5 x 10^5 cells/well on a 48-well MEA plate, prepared as described above. Cells were administered via a 25 uL media/laminin ([…]; Sigma Cat L2020-1MG) drop directly onto the microelectrode array, as adding the cells with the laminin results in better attachment than pre-coating with laminin. After 2 hours, an additional 475 uL of cortical media was added and the cells returned to the incubator. Exposure starts at day 0 of plating and is continued over twelve days of network development until the experiment is terminated. Cells are fed with fresh medium on DIV 5 and 9, following the recordings on those days. The entire volume of media in the well is exchanged and any vehicle or compound treatment is renewed. Complete details are found in OP-NHEERL/ISTD/SBB/TJS/2015-03-r0 (available on request, email shafer.tim@epa.gov). Measurement of the electrical activity is non-invasive, and recordings can be made from the same plate over multiple different days of the culture. In cortical neurons, this allows for the measurement of extracellular action potentials over the period during which networks form in the MEA plate.
By AC50 is commonly meant the midpoint of the concentration-response curve, whichever way the signal moves. For `C=CC(=O)OCC(F)(F)C(F)(F)C(F)(F)C(F)(F)COC(=O)C=C`, the AC50 was 4.34 µM (active).

With `OCC(F)(F)C(F)(F)C(F)(F)C(F)(F)C(F)(F)C(F)F`, the molecule was called inactive.

Consider `FC(F)(F)C(F)(F)CNCC(F)(F)C(F)(F)F`, for which the result was inactive.

On to `NC(=O)C(F)(F)C(F)(F)C(F)(F)C(F)(F)F`, for which the call was inactive.

Take `FC(F)(F)C(F)(F)C(F)(F)C(F)(F)C(F)(F)C(F)(F)CC1CO1` (stereo not drawn): the molecule was called inactive.

As for `O=C(O)C(F)(F)C(F)(F)C(F)(F)F`, the molecule was classed as inactive.

`O=C(O)C(F)(F)C(F)(F)C(F)(F)C(F)(F)C(F)(F)C(F)(F)C(F)(F)C(F)(F)Cl`: the call was inactive.

Regarding `O=P(O)(O)OCCC(F)(F)C(F)(F)C(F)(F)C(F)(F)C(F)(F)C(F)(F)F`, the outcome was inactive.

Regarding `CC(C)(C)C(=O)CC(=O)C(F)(F)C(F)(F)C(F)(F)F`, the call was inactive.

For the molecule `CC(CCl)OP(=O)(OC(C)CCl)OC(C)CCl` (stereo not drawn), the outcome was inactive.

`O=C(O)C(F)(F)C(F)(F)C(F)(F)C(F)(F)C(F)(F)C(F)(F)C(F)(F)C(F)(F)C(F)(F)C(F)F`: the molecule was called inactive.

Take `O=C(O)C=C(C(F)(F)F)C(F)(F)F`: the result was inactive.

In the case of `O=S(=O)(OCC(F)F)C(F)(F)F`, the outcome was inactive.

In the case of `OC[C@@H](O)[C@@H](O)[C@H](O)[C@@H](O)CO`, the molecule was classed as inactive.

Regarding `FC(F)(F)C(F)(F)C(F)(F)C(F)(F)C(F)(F)CCI`, the call was inactive.

`Cc1ccc(S(=O)(=O)OCC(F)(F)C(F)(F)C(F)(F)C(F)(F)C(F)(F)C(F)F)cc1`: the molecule was called inactive.

On to `OCC(F)(F)C(F)(F)C(F)(F)F`, for which the molecule was classed as inactive.

For `OCC(F)(F)C(F)(F)C(F)(F)C(F)F`, the call was inactive.

For the molecule `N=C(N)C(F)(F)C(F)(F)C(F)(F)C(F)(F)C(F)(F)C(F)(F)C(F)(F)F`, the molecule was classed as inactive.

As for `O=C(O)C(F)(F)C(F)(F)C(F)F`, the call was inactive.

For `OCCCC(F)(F)C(F)(F)C(F)(F)F`, the outcome was inactive.

On to `O=S(=O)(OCCOC(F)(F)F)C(F)(F)F`, for which the outcome was inactive.

Turning to `COC(=O)CCC(F)(F)C(F)(F)C(F)(F)C(F)(F)F`, the outcome was inactive.

(Values after PubChem BioAssay (EPA / NIEHS).)
